Experimental data taken from PubChem BioAssay AID624336 (National Center for Advancing Translational Sciences (NCATS), 2012).
Results filed as inconclusive are left out. The source made the active and inactive calls. Calls come from the whole dose curve; as a rule, active = well fitted curve in the direction sought with a large enough effect; inconclusive = small, poorly fitted or top-dose-only effect; inactive = flat fitted curve, though single readings scatter.

assay: Quantitative high throughput screen for delayed death inhibitors of the malarial parasite plastid: Hit Validation with Dd2 at 48 hr using Flow Cytometry; conditions: P. falciparum Dd2 growth, flow cytometry SYBR/MitoTracker; relative growth, lower = inhibition: at 50 µM (top of the series)
From the text: The goal of this screen is to discover new antimalarial compounds that act by inhibiting the development of the apicoplast organelle in the malarial parasite Plasmodium falciparum. Some antibiotics, such as azithromycin and tetracycline, are known to interfere with the apicoplast translational machinery, and have a potent antimalarial effect. […] We developed a cell-based quantitative high throughput screen that leverages this "delayed death" phenotype to enrich for compounds that target the apicoplast. To detect small molecules that cause the delayed death phenotype, erythrocytes infected with firefly luciferase-expressing parasites were incubated with compounds for either one or two generations, corresponding to 48 and 96 hours, respectively. Growth inhibition was detected by a decrease in luciferase activity. Compounds that inhibited parasite growth in the second generation at least five-fold more potently than in the first generation were defined as delayed death inducing. These compounds were selected for confirmatory screening using a flow cytometry based assay. This hit validation assay used the Dd2 cell line and measured at 48 hours. NIH Molecular Libraries Probe Production Network [MLPCN] NIH Chemical Genomics Center [NCGC] MLPCN Grant: R21 NS059500 Assay Provider: David Fidock and Eric Ekland, Columbia University
Test compounds were diluted in 20 microliters of complete media (RPMI 1640 with 0.5% w/v Albumax (GIBCO), 24 mM sodium bicarbonate (Sigma) and 10 ug/mL gentamycin (Gibco)) in clear 384-well plates (Greiner). All liquid handling was conducted using a Bio Tek Precision 2000 pipetting system. Twenty microliters of infected erythrocytes, 0.2% parasitemia (for 48 hour time points) or 0.1% parasitemia (for 96 hour time points) were added to the compound dilutions (1% hematocrit, final concentration; 40 microliters, total culture volume). The assay plates were incubated for 48 hours, or 96 hours, at 37 masculine C in a humidified chamber (Billups- Rothenberg, Del Mar, CA, USA), gassed with 5%CO2/5%O2/ 90%N2. After one generation (48 hours), 5 microliters of culture were harvested and transferred to a second 384 well plate for fluorescent staining. Samples were stained with 30 microliters of 2 x SYBR Green I (Invitrogen) and 150nM MitoTracker Deep Red (Invitrogen) diluted in 0.9% NaCl, 0.2% dextrose (Baxter) supplemented with 2.5% Fetal Calf Serum (Gibco) (saline/FCS). Mature erythrocytes lack nuclei and mitochondria, therefore only parasitized erythrocytes retain the SYBR Green I and MitoTracker Deep Red. After 30 minutes at 37 masculine C, the stained cells were diluted in an additional 60 microliters of saline/FCS. The samples were harvested directly from the 384 well plate using a Hypercyt High Capacity Flow Platform (Intellicyt) paired with a C6 Flow Cytometer (Accuri). The flow cytometry files were analyzed using FlowJo software (FlowJo).

Row | Compound | Potency | relative growth, lower = inhibition
1 | CCC(=O)OC1C(N(C)C)CC(C)O[C@H]1O[C@H]1[C@H](C)[C@@H](O[C@H]2CC(OC)[C@@H](O)C(C)O2)[C@H](C)C(=O)O[C@@H](CC)[C@](C)(O)[C@@H](O)[C@H](C)C(=O)[C@@H](C)C[C@]1(C)O (stereo partly specified) | 34.1 µM (active) | 
2 | CCOc1ccc(S(=O)(=O)Nc2cc(S(=O)(=O)N(CC)CC)ccc2N2CCCC2)cc1 |  | 0.264 (active)
3 | CCCCN(CCCNC(=O)C1CCN(C(=O)c2cc3sccc3n2C)CC1)Cc1ccccc1 | 3.62 µM (active) | 
4 | O=C(CNC(=O)C1CCCCC1)OC(C(=O)c1ccccc1)c1ccccc1 (stereo unspecified) | inactive | 
5 | Cc1ccc(S(=O)(=O)Nc2ccc(C(=O)Nc3ccncc3)cc2)cc1 |  | 0.257 (active)
6 | COc1ccc(NC(=S)N2CCC(Cc3ccccc3)CC2)cc1OC | 10.8 µM (active) | 
7 | CO[C@@H]1[C@@H](OC2OC(C)C(OC3CC(C)(O)C(OC(=O)CC(C)C)C(C)O3)C(N(C)C)C2O)[C@@H](CC=O)C[C@@H](C)C(=O)/C=C\C2O[C@H]2C[C@@H](C)OC(=O)C[C@H]1OC(C)=O (stereo partly specified) | 1.04 µM (active) | 
8 | O=C(Nc1ccccc1N1CCOCC1)c1cccc(S(=O)(=O)N2CCOCC2)c1 | 14.7 µM (active) | 
9 | N#Cc1cccc(NC(=O)Cn2c3[n+](c4ccc(C(F)(F)F)cc42)CCCCC3)c1 | 26.1 µM (active) | 
10 | Clc1ccc(-c2c[n+](Cc3ccc(Cl)cc3Cl)c3n2CCCCC3)cc1 | 5.44 µM (active) | 
11 | CCOC(=O)c1ccc2c(c1)n(CC)c(/C=C/N(C)c1ccccc1)[n+]2CC | 2.08 µM (active) | 
12 | CCCCOc1ccc(N2C(N)=NC(N)=NC23CCCCC3)cc1 | 23 µM (active) | 
13 | COc1cc(C(C)=O)ccc1OCC(O)CN1CCN(c2cc(C)cc(C)c2)CC1 (stereo unspecified) | inactive | 
14 | COCCNC(=O)c1cccc(OC2CCN(Cc3cccc(SC)c3)CC2)c1 | inactive | 
15 | CC1=Nc2cc(C(=O)N3CCCC3)ccc2Sc2ccc(C)cc21 |  | 0.214 (active)
16 | CCCCN(CCCNC(=O)c1ccc(CS(=O)(=O)c2ccc(OC)cc2)o1)Cc1ccccc1 | 6.24 µM (active) | 

Row | Compound | Potency | relative growth, lower = inhibition
17 | Brc1cccc(OCCCCN2CCCCC2)c1 | 2.36 µM (active) | 
18 | COc1ccc2c(ccc[n+]2CC(=O)c2ccccc2)c1 | 7 µM (active) | 
19 | COc1cccc(CN2CCN(c3nc4nonc4nc3N3CCCCC3)CC2=O)c1 | 14 µM (active) | 
20 | CN(C)c1ccc(CN(C(=O)c2ccccc2Br)C2CCS(=O)(=O)C2)cc1 (stereo unspecified) | 9.14 µM (active) | 
21 | CCCc1cc(=O)oc2cc(OC(C)C(=O)NCc3ccccn3)c(Cl)cc12 (stereo unspecified) | 20.8 µM (active) | 
22 | Cc1sc2nc[nH]c(=O)c2c1-c1ccc(Cl)cc1 | 31.7 µM (active) | 
23 | Cc1ccc(-n2c(-c3ccc(Cl)cc3)c[n+]3c2CCC3)cc1 | 2.64 µM (active) | 
24 | CCOc1ccc(NC(=O)C[n+]2ccc(N(C)C)cc2)cc1 | 2.57 µM (active) | 
25 | O=C(CSc1ccc(-c2cccnc2)nn1)Nc1ccccc1C(F)(F)F | 8.74 µM (active) | 
26 | Cc1ccc(CN2CCC(n3nccc3NC(=O)c3ccccc3C)CC2)o1 | 2.38 µM (active) | 
27 | CN(C)S(=O)(=O)c1cc(NC(=O)C2=COCCO2)ccc1Cl |  | 1.39 (active)
28 | COc1ccccc1N1CCN(CCC(=O)Nc2ccc(F)cc2)CC1 |  | 0.587 (active)
29 | c1csc(CNc2ncnc3nc[nH]c23)c1 | inactive | 
30 | CCCc1c(CC)c(=N)c2ccccc2n1C |  | 0.187 (active)
31 | Cc1c(F)c(N2CCNC(C)C2)cc2c1c(=O)c(C(=O)O)cn2C1CC1 (stereo unspecified) | 4.14 µM (active) | 
